Common to all, as to conditions: mRNA level, 48 h; actives raise or lower the signal
Read-out in experiment [1]: ATP-citrate lyase (ACLY), ACLY (gene 47)
Description: LTEA_HepaRG_ACLY: Life Technologies and Expression Analysis (LTEA) Assay for ATP-citrate lyase (ACLY) using HepaRG (AID 2283466). A digest of the protocol:
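Differentiated human HepaRG cells in serum-free induction medium exposed 48 h, in duplicate, to eight half-log concentrations from 100 uM top in 0.5% DMSO; ACLY mRNA measured by qRT-PCR, normalized to ACTB, GAPDH, POLR2A, fitted bidirectionally versus DMSO.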

Read-out in experiment [2]: Peroxisomal acyl-coenzyme A oxidase 1 (ACOX1) gene, ACOX1 (gene 51)
In words: LTEA_HepaRG_ACOX1: Life Technologies and Expression Analysis (LTEA) Assay for Peroxisomal acyl-coenzyme A oxidase 1 (ACOX1) gene using HepaRG (AID 2283467). A digest of the protocol: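 Differentiated human HepaRG cells were exposed in duplicate for 48 h in serum-free induction medium to eight half-log concentrations up to 100 uM in 0.5% DMSO. ACOX1 mRNA was then quantified by TaqMan qRT-PCR, normalized to ACTB, GAPDH and POLR2A.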

Read-out in experiment [3]: Alkaline Phosphatase, Placental (ALPP) gene, ALPP (gene 250)
In words: LTEA_HepaRG_ALPP: Life Technologies and Expression Analysis (LTEA) Assay for Alkaline Phosphatase, Placental (ALPP) gene using HepaRG (AID 2283468). A digest of the protocol: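 Expression of ALPP was quantified by qRT-PCR against three housekeeping genes in human HepaRG cultures treated for 48 h with an eight-point concentration series up to 100 uM. Activity in either direction was fitted relative to 0.5% DMSO.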

Read-out in experiment [4]: Bcl-2 (BAD) gene, BAD (gene 572)
In words: LTEA_HepaRG_BAD: Life Technologies and Expression Analysis (LTEA) Assay for Bcl-2 (BAD) gene using HepaRG (AID 2283469). A digest of the protocol: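 Differentiated human HepaRG cells in serum-free induction medium were exposed in duplicate for 48 h to eight concentrations (top 100 uM, half-log steps, 0.5% DMSO). BAD mRNA was quantified by qRT-PCR normalised to ACTB, GAPDH and POLR2A, with bidirectional fitting versus DMSO.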

Read-out in experiment [5]: Bcl-2 (BAX) gene, BAX (gene 581)
Description: LTEA_HepaRG_BAX: Life Technologies and Expression Analysis (LTEA) Assay for Bcl-2 (BAX) gene using HepaRG (AID 2283470). A digest of the protocol:
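HepaRG (human liver), 48 h exposure, duplicate wells. 8-pt curve, half-log from 100 uM, 0.5% DMSO. BAX transcript by TaqMan qRT-PCR; ACTB/GAPDH/POLR2A normalization; gain or loss vs DMSO baseline.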

Read-out in experiment [6]: adenosine kinase (ADK) gene, ADK (gene 132)
In words: LTEA_HepaRG_ADK: Life Technologies and Expression Analysis (LTEA) Assay for adenosine kinase (ADK) gene using HepaRG (AID 2283471). A digest of the protocol: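 Differentiated HepaRG cells dosed 48 h in serum-free induction medium, 0.5% DMSO vehicle, eight half-log concentrations from 100 uM, in duplicate. ADK mRNA by TaqMan qRT-PCR normalised to ACTB, GAPDH, POLR2A; bidirectional fit versus DMSO.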

Read-out in experiment [7]: Alpha-fetoprotein (AFP) gene, AFP (gene 174)
In words: LTEA_HepaRG_AFP: Life Technologies and Expression Analysis (LTEA) Assay for Alpha-fetoprotein (AFP) gene using HepaRG (AID 2283472). A digest of the protocol: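 HepaRG, single lot; 48 h post-plating -> serum-free induction medium; cpd 8-pt, 100 uM top, half-log, 0.5% DMSO, duplicate, 48 h. RNA -> qRT-PCR AFP, norm ACTB/GAPDH/POLR2A. Bidirectional fit vs DMSO.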

Read-out in experiment [8]: BCL2L11 (gene 10018)
In words: LTEA_HepaRG_BCL2L11: Life Technologies and Expression Analysis (LTEA) Assay for Bcl-2 (BCL2L11) gene using HepaRG (AID 2283473). A digest of the protocol:
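Cells were plated, cultured 48 h, switched to serum-free induction medium, then dosed in duplicate for 48 h at eight half-log concentrations up to 100 uM. Lysates underwent RNA isolation and TaqMan qRT-PCR; gain or loss versus DMSO was fitted.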

Read-out in experiment [9]: Apolipoprotein A-V (APOA5) gene, APOA5 (gene 116519)
In words: LTEA_HepaRG_APOA5: Life Technologies and Expression Analysis (LTEA) Assay for Apolipoprotein A-V (APOA5) gene using HepaRG (AID 2283474). A digest of the protocol:
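Human liver HepaRG cells are treated 48 h with test chemicals (100 uM top, half-log dilutions, 0.5% DMSO). APOA5 mRNA induction or loss is measured by qRT-PCR relative to vehicle.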

Read-out in experiment [10]: Apoptosis regulator Bcl-2 (Homo sapiens) (UniProt P10415)
Description: LTEA_HepaRG_BCL2: Life Technologies and Expression Analysis (LTEA) Assay for Bcl-2 gene using HepaRG (AID 2283475). A digest of the protocol:
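HepaRG, plated 48 h then switched to serum-free induction medium; dosed 48 h, 8 conc. (max 100 uM, half-log steps), duplicate, 0.5% DMSO. Lysis in RLT, RNA isolated, TaqMan qRT-PCR for BCL2; ACTB/GAPDH/POLR2A normalisation; bidirectional fit vs DMSO.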

Read-out in experiment [11]: Bcl-2 (BID) gene, BID (gene 637)
In words: LTEA_HepaRG_BID: Life Technologies and Expression Analysis (LTEA) Assay for Bcl-2 (BID) gene using HepaRG (AID 2283476). A digest of the protocol: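 Transcript levels of BID, measured by qRT-PCR and normalized to three housekeeping genes, were fitted bidirectionally against DMSO controls. Cells were HepaRG, dosed 48 h at up to 100 uM.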

Read-out in experiment [12]: Caspase-3 (Homo sapiens) (UniProt P42574)
In words: LTEA_HepaRG_CASP3: Life Technologies and Expression Analysis (LTEA) Assay for cysteine-aspartic acid protease (CASP3) using HepaRG (AID 2283477). A digest of the protocol:
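In HepaRG liver cells dosed for 48 h at up to 100 uM (eight-point, duplicate), CASP3 expression changes are scored by qRT-PCR. Activity is fitted in both directions with 0.5% DMSO as baseline.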

Read-out in experiment [13]: Cytochrome P450 (CYP24A1), CYP24A1 (gene 1591)
In words: LTEA_HepaRG_CYP24A1: Life Technologies and Expression Analysis (LTEA) Assay for Cytochrome P450 (CYP24A1) using HepaRG (AID 2283478). A digest of the protocol: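 Human liver HepaRG cultures receive each chemical for 48 h across an eight-point half-log series topping at 100 uM in 0.5% DMSO. Induction or suppression of CYP24A1 mRNA is scored relative to vehicle after housekeeping-gene normalization.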

Read-out in experiment [14]: Cytochrome P450 (CYP1A2), CYP1A2 (gene 1544)
In words: LTEA_HepaRG_CYP1A2: Life Technologies and Expression Analysis (LTEA) Assay for Cytochrome P450 (CYP1A2) using HepaRG (AID 2283479). A digest of the protocol:
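Assesses CYP1A2 mRNA in human HepaRG liver cells after 48 h chemical exposure at up to 100 uM. Values come from qRT-PCR with bidirectional curve fitting relative to DMSO.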

Read-out in experiment [15]: cysteine-aspartic acid protease (CASP8), CASP8 (gene 841)
Description: LTEA_HepaRG_CASP8: Life Technologies and Expression Analysis (LTEA) Assay for cysteine-aspartic acid protease (CASP8) using HepaRG (AID 2283480). A digest of the protocol:
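Differentiated human HepaRG cells, plated 48 h then switched to serum-free induction medium, were exposed in duplicate for 48 h to 8 half-log concentrations up to 100 uM in 0.5% DMSO. CASP8 mRNA was quantified by qRT-PCR, normalized to ACTB/GAPDH/POLR2A.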

Read-out in experiment [16]: Cytochrome P450 (CYP2B6), CYP2B6 (gene 1555)
In words: LTEA_HepaRG_CYP2B6: Life Technologies and Expression Analysis (LTEA) Assay for Cytochrome P450 (CYP2B6) using HepaRG (AID 2283481). A digest of the protocol:
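Using 48 h treatment of HepaRG cells in serum-free induction medium, concentrations spanned half-log steps from 100 uM in 0.5% DMSO vehicle. CYP2B6 mRNA induction or loss is scored by qRT-PCR against DMSO.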

Read-out in experiment [17]: Cytochrome P450 2C19 (Homo sapiens) (UniProt P33261)
In words: LTEA_HepaRG_CYP2C19: Life Technologies and Expression Analysis (LTEA) Assay for CYP2C19 using HepaRG (AID 2283482). A digest of the protocol: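 Human HepaRG liver cells received test chemicals for 48 h (highest 100 uM, half-log dilutions in 0.5% DMSO). CYP2C19 mRNA induction or loss is read by multiplexed qRT-PCR and fitted in both directions versus vehicle.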

Read-out in experiment [18]: CYP2C8 (gene 1558)
Description: LTEA_HepaRG_CYP2C8: Life Technologies and Expression Analysis (LTEA) Assay for CYP2C8 using HepaRG (AID 2283483). A digest of the protocol: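 Differentiated human HepaRG cells were exposed for 48 h in serum-free induction medium to eight half-log concentrations up to 100 uM in 0.5% DMSO, in duplicate. CYP2C8 mRNA was measured by TaqMan qRT-PCR, normalized to ACTB, GAPDH and POLR2A, and fitted bidirectionally against DMSO.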

Read-out in experiment [19]: CYP2E1 (gene 1571)
In words: LTEA_HepaRG_CYP2E1: Life Technologies and Expression Analysis (LTEA) Assay for CYP2E1 using HepaRG (AID 2283485). A digest of the protocol:
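Human liver line HepaRG, plated 48 h, then serum-free induction medium + chemical x 48 h; 8-pt CRC from 100 uM, half-log, 0.5% DMSO, n=2. Readout: CYP2E1 mRNA qRT-PCR vs ACTB/GAPDH/POLR2A; bidirectional fit vs DMSO.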

Structures are written as SMILES. Activity calls are given as the source filed them. Rule for the calls: active = hit-call score of the fitted dose curve at least 0.9, where 1 is the maximum; inactive = score below 0.9.

Cytochrome P450 2C19 (Homo sapiens), sequence (P33261 whole entry, looked up): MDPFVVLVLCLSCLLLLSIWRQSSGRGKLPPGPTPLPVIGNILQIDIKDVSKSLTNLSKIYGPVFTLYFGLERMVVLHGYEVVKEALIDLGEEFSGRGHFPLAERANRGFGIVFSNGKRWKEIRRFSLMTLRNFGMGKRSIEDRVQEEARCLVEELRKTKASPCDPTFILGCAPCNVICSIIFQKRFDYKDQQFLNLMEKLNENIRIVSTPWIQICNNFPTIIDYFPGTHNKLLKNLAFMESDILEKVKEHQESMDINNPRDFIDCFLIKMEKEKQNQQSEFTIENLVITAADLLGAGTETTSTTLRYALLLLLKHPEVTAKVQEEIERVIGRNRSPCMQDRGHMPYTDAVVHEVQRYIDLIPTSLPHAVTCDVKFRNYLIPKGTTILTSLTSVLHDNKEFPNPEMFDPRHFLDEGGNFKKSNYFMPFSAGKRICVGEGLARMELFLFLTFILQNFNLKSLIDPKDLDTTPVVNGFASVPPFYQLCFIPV
Caspase-3 (Homo sapiens), sequence (P42574 whole entry, looked up): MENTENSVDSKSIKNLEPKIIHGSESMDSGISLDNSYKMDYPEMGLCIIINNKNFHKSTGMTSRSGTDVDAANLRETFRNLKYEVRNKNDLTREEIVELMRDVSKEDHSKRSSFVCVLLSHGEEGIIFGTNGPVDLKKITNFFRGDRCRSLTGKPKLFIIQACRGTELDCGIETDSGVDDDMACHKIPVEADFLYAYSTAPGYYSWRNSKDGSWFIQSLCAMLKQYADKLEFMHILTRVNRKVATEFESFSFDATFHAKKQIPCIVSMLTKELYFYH
Apoptosis regulator Bcl-2 (Homo sapiens), sequence (P10415 whole entry, looked up): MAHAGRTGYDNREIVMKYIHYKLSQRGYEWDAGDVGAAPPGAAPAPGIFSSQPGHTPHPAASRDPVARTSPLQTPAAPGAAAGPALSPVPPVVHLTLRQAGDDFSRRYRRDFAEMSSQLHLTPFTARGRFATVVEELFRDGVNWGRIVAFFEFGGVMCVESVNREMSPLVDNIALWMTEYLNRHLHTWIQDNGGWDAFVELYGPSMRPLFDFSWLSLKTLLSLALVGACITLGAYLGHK

In the case of `C=CC(=O)NCNC(=O)C=C`, the AC50 (usually the midpoint of the concentration-response curve, whichever way the signal moves) in [1] was 12.7 µM (active); in [19], 50 µM (active). Moreover, the result in [2], in [3], in experiment [4], in experiment [5], in experiment [6] and in [7] was inactive. Moreover, the result in [8], in experiment [9], in experiment [10], in experiment [11], in [12] and in [13] was inactive. In addition, the compound was called inactive in [14], in experiment [15], in experiment [16], in experiment [17] and in [18].

As for `CCCCCCCCCc1ccc(O)cc1`, the compound was classed as inactive in experiment [1], in experiment [2], in experiment [3], in experiment [4], in experiment [5] and in experiment [6]. Also, the outcome in [7], in experiment [8], in experiment [9], in [10], in experiment [11] and in [12] was inactive. Further, the result in [13], in experiment [14], in experiment [15], in experiment [16], in [17] and in [18] was inactive. In addition, the outcome in experiment [19] was inactive.

In the case of `c1cc2ccc3cccc4ccc(c1)c2c34`, the compound was classed as inactive in [1], in experiment [2], in experiment [3], in experiment [4], in [5] and in [6]. Further, the compound was called inactive in experiment [7], in [8], in [9], in experiment [10], in experiment [11] and in [12]. Moreover, the outcome in experiment [13] and in experiment [15] was inactive. For the same compound, the AC50 in experiment [14] is 50 µM (active); in [16], 6.95 µM (active); in experiment [17] it was 4.34 µM (active); in experiment [18], 4.67 µM (active); in experiment [19], 29.6 µM (active).

Regarding `Clc1ccc(C(c2ccccc2Cl)C(Cl)(Cl)Cl)cc1` (centres undefined), the outcome in experiment [1], in [2], in experiment [3], in experiment [4], in experiment [5] and in experiment [6] was inactive. In addition, the compound was called inactive in experiment [8], in [10], in experiment [11], in experiment [12], in experiment [13] and in experiment [14]. For the same compound, in [15], the compound was called inactive. Also, the AC50 in experiment [7] was 36.3 µM (active); in [9] it was 10.7 µM (active); in experiment [16], 0.213 µM (active); in [17], 1.76 µM (active); in experiment [18], 0.794 µM (active); in experiment [19], 39.8 µM (active).

As to `Cc1cc2c3c(c1)C(c1ccccc1)=N[C@@H](NC(=O)c1ccncc1)C(=O)N3CC2`, the AC50 in experiment [1] is 74.3 µM (active); in experiment [3], 10.3 µM (active); in [7], 50 µM (active); in experiment [9], 62.5 µM (active); in experiment [14], 23.1 µM (active); in experiment [17], 3.58 µM (active). For the same compound, in [19], the AC50 is 17.9 µM (active). For the same compound, the compound was classed as inactive in experiment [2], in experiment [4], in experiment [5], in experiment [6], in [8] and in experiment [10]. The result in experiment [11], in [12], in experiment [13], in experiment [15], in experiment [16] and in [18] was inactive.

For `O=S(=O)(O)C(F)(F)C(F)(F)C(F)(F)C(F)(F)C(F)(F)C(F)(F)F`, the outcome in experiment [1], in experiment [3], in experiment [4], in [5], in [6] and in experiment [7] was inactive. For the same compound, the outcome in [8], in [10], in experiment [11], in experiment [12], in experiment [13] and in experiment [14] was inactive. Further, the compound was classed as inactive in [15] and in experiment [19]. In addition, the AC50 in experiment [2] is 6.58 µM (active); in [9] it was 3.42 µM (active); in experiment [16], 24.6 µM (active); in [17] it was 32 µM (active); in experiment [18] it was 50 µM (active).

(Values after PubChem BioAssay (EPA / NIEHS).)
